# Pf growth 48h: inhibits P. falciparum growth in the first generation, 48 h; P. falciparum luciferase growth in erythrocytes, 48 h; Potency, µM (series often up to 28.7 µM), for inactives: at the top dose activity change, negative = inhibition, actives largely listed as inhibitors; 310,000 compounds, 5.9% hits; AID 504832; further: potency means the concentration at half of the fitted maximal effect; on the % scale 0 is the no-effect control and ±100 the full control effect
#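 Firefly luciferase activity from engineered P. falciparum reports growth; inhibitors lower the luminescent signal. Cultures contained 2% hematocrit erythrocytes at 0.1% final parasitemia.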
# Cycloheximide cs: counter-screen for Shiga toxin inhibitors: cycloheximide protein synthesis inhibition; cell reporter, cycloheximide protein synthesis inhibition counterscreen; max response, %; 300,000 compounds, 12% hits; AID 2314; in the data active means max response mostly above about 13%, no sharp cut-off; inactive means mostly below about 14%; further: read at 38.3 µM for the half of the compounds with a filed dose; 0% is about no effect
# Pf growth 96h: P. falciparum growth inhibition at 96 hours. Potency, µM (doses to about 28.7 µM), for the others: at the top dose activity change, negative = inhibition, hits mostly inhibitors. 320,000 compounds, 6.9% hits. P. falciparum luciferase reporter growth, 96 h. AID 504834; further: potency means the concentration at half of the fitted maximal effect; on the % scale 0 is the no-effect control and ±100 the full control effect
#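 P. falciparum expressing integrated firefly luciferase, in erythrocytes at 2% hematocrit, 0.05% parasitemia, incubated with compounds 96 h at 37 C, 5% CO2. Growth inhibition read as loss of luminescence; two-generation exposure targets delayed-death apicoplast inhibitors.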
# Shiga toxin inh: inhibitors of Shiga toxin in Vero cells; inhibition, % at 38.7 µM; AID 2315; 290,000 compounds, 9.2% hits; Vero cells, Shiga toxin protein synthesis inhibition reporter; in the data active means inhibition mostly above about 28%, no sharp cut-off; inactive means mostly below about 43%; further: 0% is about no effect
# AMA1 RON2 block: disrupts binding of P. falciparum AMA1 to RON2 | AlphaScreen AMA1-biotinylated RON2 peptide binding | Potency, µM (series often up to 58.2 µM), for inactives: at the highest dose activity change, negative = inhibition, actives largely listed as inhibitors | 360,000 compounds, 0.2% hits | AID 720542;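 further: potency means the concentration at half of the fitted maximal effect; 0% = vehicle wells and -100% = peptide control; nearly all actives have a fitted effect of over 45% in size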
#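 AMA1 (3D7) with his tag at 25 nM final met compounds first, then biotinylated RON2 peptide at 25 nM; detection used donor plus acceptor beads, 10 µg/mL apiece, read by AlphaScreen after 30 min at room temperature.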
# HCV inh: HCV inhibition; Huh7.5.1 HCVcc-Cre infection, luciferase reporter, 44 h; Potency, µM (titrated, usually from 41.8 µM), inactives show at the top dose activity change, negative = inhibition, hits mostly inhibitors; 340,000 compounds, 3.4% hits; AID 651820; further: potency means the concentration at half of the fitted maximal effect; on the % scale 0 is the no-effect control and ±100 the full control effect
#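 A cell-based infection assay in which seeded cells (1,000 per well) receive test compound after 4 h, are inoculated with HCVcc-Cre at approximately 0.5 moi, and are incubated 44 h before luminescence detection.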
# The depositor's hits bear a star; ? = inconclusive; nt = no result given; [ ] = dose if it differs, or a comment. In the library only some 21% were active in any assay of this set; here they are far more common. Unless noted, the call rests on the fitted dose curve; in most records, active means well fitted curve in the direction sought with a large enough effect; inconclusive means small, poorly fitted or top-dose-only effect, or another doubt; inactive means no such curve, though single readings can be large; an effect the other way counts as inactive or inconclusive.
SMILES,Pf growth 48h,Cycloheximide cs,Pf growth 96h,Shiga toxin inh,AMA1 RON2 block,HCV inh
CN(C(=O)c1cc2ccccc2cc1O)C1CCCCC1,?,21*,-26%,23,2%,7%
COc1cccc2sc3ccc(C#CC4(N)CCCCC4)cc3c(=O)c12,?,32*,?,64*,16%,?
CC1(C)CN=C(N(Cc2ccccc2)C(=O)Nc2ccccc2)S1,139%,65*,96%,76*,10%,16%
O=C(CSc1cccc2cccnc12)N/N=C/c1ccc(F)cc1,-4%,3,11%,-5,7%,-10%
CSC(=CC(=O)c1ccccc1)SC,37%,25*,68%,66*,-4%,nt
CS(=O)(=O)N1CCc2cc(-c3csc(NC(=O)C(c4ccccc4)c4ccccc4)n3)ccc21,13µM*,-2,nt,4,-4%,-22%
COc1cc(C(C)=O)ccc1OCC(=O)OCCCOC(=O)COc1ccc(C(C)=O)cc1OC,-2%,-3,3%,17,-5%,-5%
COc1cccc([C@@H]2CC=C(C(=O)O)[C@H](c3ccc(Cl)cc3)N2S(=O)(=O)c2ccc(C)cc2)c1,?,nt,9.3µM*,nt,0%,20%
COC(=O)c1cc2c(-c3ccccc3)cc3ccccn3c-2c1C(=O)OC,nt,-3,3.7µM*,-6,18µM*,1.8µM*
COc1cc(C(=O)NC(=S)N(CCC#N)Cc2cccnc2)cc(OC)c1OC,nt,nt,nt,nt,29%,4%
Fc1ccc(CSc2nnc(-c3cccs3)o2)cc1,194%,65*,nt,101*,42%,1%
COc1ccc(Cc2c(-c3ccc(F)cc3)nc3cc(C)c(Br)c(C)n23)c(C)c1,nt,nt,nt,nt,4%,nt
O=C(NCC1CCCN(C(=O)c2cscn2)C1)c1ccccc1Cl (configuration not stated),-5%,25*,-18%,30*,6%,1%
O=C(COC(=O)C(O)c1ccccc1)c1ccc2c(c1)OCCO2 (configuration not stated),20%,32*,22%,103*,3%,6%
CC(C)c1ccc(C(O)Cc2nc3ccccc3n2C)cc1 (configuration not stated),?,60*,?,127*,-14%,1%
COc1ccc(CCNC(=O)c2ccccc2NS(=O)(=O)c2c(F)cccc2F)cc1,?,-4,-4%,-5,1%,-1%
Oc1c(C2=NCCNC(C(F)(F)F)=C2)ccc2ccccc12,75%,38*,21%,70*,?,?
Oc1ccc(Br)cc1CNc1ccccn1,?,13*,6.6µM*,38,1%,-13%
Cn1cccc1C(=O)NC(=O)COC(=O)c1ccccc1O,5%,17*,nt,19,-2%,6%
Cc1nc2sc3c(NCc4ccco4)ncnc3c2c2c1COC(C)(C)C2,6.6µM*,-1,12µM*,-3,-10%,?
COc1cccc(-c2nc(-c3cccc(C)c3)nc3cc(Cl)ccc23)c1,nt,nt,nt,nt,4%,nt
Cc1ccc(CNC(=O)C2CCN(S(=O)(=O)c3c(C)noc3/C=C/N(C)C)CC2)cc1,-16%,-1,19%,-3,-11%,18%
CNc1c(NS(=O)(=O)c2ccc(C3CCCCC3)cc2)c(=O)oc2ccccc12,8%,-2,30%,-3,-8%,11%
CCOC(=O)c1c(-c2ccccc2)oc2ccc(OCC(=O)NNC(=O)CCC(=O)O)cc12,9%,-5,7%,-2,95%,5%
COc1cccc(-c2cc(C(=O)N3CCc4ccccc4C3)[nH]n2)c1,73%,26*,?,38*,16%,-17%
SMILES,Pf growth 48h,Cycloheximide cs,Pf growth 96h,Shiga toxin inh,AMA1 RON2 block,HCV inh
O=C(Nc1ccc2nc3n(c(=O)c2c1)CCCC3)c1cccc(F)c1,0%,42*,115%,39*,-5%,-15%
O=C1c2ccsc2SCCN1Cc1c(Cl)cccc1Cl,nt,-1,6.6µM*,19,-10%,-26%
CC(=O)c1ccc(C2CC34CNS(=O)(=O)C3CC2O4)cc1 (configuration not stated),nt,8,nt,-3,nt,nt
Brc1ccc2nc(-c3c[nH]c4ccccc34)cn2c1,344%,31*,-24%,64*,-12%,-21%
CCOC(=O)C1(Cc2cccc(OC)c2)CCCN(C(=O)c2cc(C)oc2C)C1 (configuration not stated),?,39*,15%,76*,-3%,?
FC(F)(F)c1ccc(C2[C@H]3CN(Cc4ccc(-c5ccccc5)cc4)[C@H](c4ccccc4)C34CC2(c2cccnc2)C4)cc1 (some centres not stated),3.3µM*,-3,0.41µM*,-1,32%,6%
CCOC(=O)c1[nH]c(C)c(C(=O)NCCc2ccc(OC)cc2)c1C,?,-3,4.7µM*,-3,-8%,4%
COc1ccccc1NC(=S)N(Cc1ccccc1)Cc1cccs1,20%,13,13µM*,-3,-7%,8%
O=C(NCc1ccccc1)c1ccc(NC(=O)c2ccccc2F)cc1,-6%,-5,?,-9,13%,-12%
O=C(CSc1nnc(-c2ccncc2)n1Cc1ccco1)Nc1ccccc1Cl,-14%,14,184%,-10,4%,-14%
Cn1nnnc1SCC(=O)Nc1cc(S(=O)(=O)N2CCCCC2)ccc1Cl,nt,nt,nt,nt,?,3%
O=C(NCC1CCCO1)c1cc2cc(Cl)ccc2[nH]1 (configuration not stated),13%,33*,1%,43*,-1%,-8%
O=[N+]([O-])c1ccc(N2CCN(S(=O)(=O)c3ccc(Cl)c(Cl)c3)CC2)cc1NCCN1CCOCC1,?,-2,6.6µM*,-1,-15%,21%
COc1ccccc1CN1CC(C(=O)NCCCCc2ccccn2)CCC1=O (configuration not stated),nt,nt,nt,nt,15%,nt
O=C(O)c1cnn(-c2nc(-c3ccc(Cl)cc3)cs2)c1C(F)(F)F,nt,53*,16%,82*,-6%,13%
CNC(=O)c1ccc2cc(OC)c(OC)cc2c1,nt,nt,nt,nt,-5%,nt
CCN(C[C@H]1N[C@@](CC)(C(=O)OC)[C@H]2C(=O)N(Cc3ccccc3)C(=O)[C@@H]12)C(=O)Nc1ccc(Cl)cc1,nt,nt,nt,nt,-7%,-14%[8.37 µM]
N#C/C(=C\c1ccc(O)c(O)c1)C(=O)Nc1ccccc1,?,nt,?,nt,-2%,?
Cc1cccc(-c2noc(CNC(=O)c3ccco3)n2)c1,39%,2,-7%,29,2%,-3%
Cc1noc(C)c1C(=O)OC(C)C(=O)c1ccc(C(C)(C)C)cc1 (configuration not stated),nt,nt,nt,nt,-2%,nt
COCc1c(C(=O)NC(C)c2ccc(S(N)(=O)=O)cc2)oc2ccccc12 (configuration not stated),11%,-4,4%,-8,-1%,3%
